Compound activity: PubChem, National Center for Advancing Translational Sciences (NCATS)
TRHR enhancer – allosterically enhances the human TRH receptor; enhancement, % at 2 µM; AID 493056; P34981; TRHR cells, fluo-8 calcium fluorescence, EC20 TRH enhancement; 360,000 compounds, 0.66% hits; in the data active = enhancement above about 30%
Target sequence (P34981 whole entry, looked up): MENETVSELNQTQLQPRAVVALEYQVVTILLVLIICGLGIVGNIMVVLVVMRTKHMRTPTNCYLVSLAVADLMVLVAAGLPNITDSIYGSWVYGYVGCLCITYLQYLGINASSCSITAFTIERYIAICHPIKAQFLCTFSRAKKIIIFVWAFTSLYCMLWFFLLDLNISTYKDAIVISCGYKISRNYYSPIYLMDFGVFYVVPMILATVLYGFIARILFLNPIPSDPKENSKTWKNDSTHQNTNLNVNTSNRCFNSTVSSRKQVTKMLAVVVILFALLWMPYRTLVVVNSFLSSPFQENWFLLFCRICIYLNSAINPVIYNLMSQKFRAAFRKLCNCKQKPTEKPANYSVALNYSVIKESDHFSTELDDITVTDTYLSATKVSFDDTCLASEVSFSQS
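Enhancer read-out: after compound pinning and an initial kinetic agonist-mode read, an EC20 of TRH (10 nM final) was injected and fluo-8 calcium signal (Ex 480/Em 530) followed at 1 s/cycle for 100 cycles in TRHR-expressing cells.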
D1 antag – human D1 dopamine receptor antagonism | HEK293 TREx D1 cells, calcium flux, dopamine EC80; active compounds read low | 360,000 compounds, 3.2% hits | P21728 | activity change, negative = inhibition, % at 10 µM | AID 504652; in the data active = activity change below about -30%
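Calcium flux readout: force-coupled, inducible Hek293 Trex D1 line, cells induced overnight at 30 C with tetracycline, dye-loaded 30–90 min at RT. Antagonism scored against EC80 dopamine challenge given 180 s after compound.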
TRHR ag – TRH receptor (human) agonism. 360,000 compounds, 0.18% hits. P34981. TRHR cells, calcium flux fluo-8, FDSS agonist mode. activation, % at 2 µM. AID 493084
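Agonist-mode FDSS calcium read (Ex 480/Em 530, 1 s cycles) in 1536-well TRHR cells with fluo-8 dye, after 10-cycle baseline and 23 nL compound addition; TRH at EC20 (10 nM final) added afterwards for the enhancer phase.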
D1 PAM – human D1 dopamine receptor positive modulation; 360,000 compounds, 0.036% hits; P21728; HEK293 TREx D1 cells, calcium flux, dopamine EC20 potentiation; potentiation, % at 10 µM; AID 504651; in the data active = potentiation above about 30%
D1 ag – activates the human D1 dopamine receptor. P21728. HEK293 T-REx D1 cells, calcium flux, agonist mode. activation, % at 2 µM. 360,000 compounds, 1% hits
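Tetracycline-induced HEK293 TREx D1 cells, force-coupled to calcium signalling, were dye-loaded with a no-wash calcium kit. Compound was pin-added after a 10 s baseline. Fluorescence was read kinetically at 1 cycle/s for 180 s, with calcium rises flagged as agonism.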
Large screens that a line does not name were inactive. The list is not random: actives were taken first. Their share in the collection is about 4.7%. Rule as the data show it, unless noted: active = activation above about 30%; inactive = the rest.

O=C(COC(=O)/C=C/c1ccc(F)cc1)Nc1ccc2[nH]c(=O)[nH]c2c1	none
Cc1ccc(C(=O)NN2C(=O)/C(=C/c3cn(C)c4ccccc34)SC2=S)cc1	D1 ag 65.0
CCC(C)NC(=O)c1ccc2c(c1)N(Cc1cccc(Cl)c1)C(=O)c1ccccc1S2=O (configuration not stated)	none
Cc1c(Cl)ccc2sc(N3CCN(C(=O)C4CC4)CC3)nc12	none (no result: D1 antag)
COc1ccc(NC(=O)c2ccc3[nH]c(C)cc(=O)c3c2)cc1	none
COc1ccc(C)cc1S(=O)(=O)NC1CCCCCC1	none
Cn1c(=O)c2c(ncn2Cc2ccccc2)n(C)c1=O	none
CCOC(=O)c1c(-c2ccc(C)cc2)csc1NC(=O)c1cc(=O)c2ccc(C)cc2o1	none
O=C(COC(=O)c1ccc(O)cc1O)Nc1ccc2c(c1)OCCO2	none
COc1ccc(NC(=O)c2cccc3c(=O)c4c([nH]c23)CCCC4)cc1	D1 antag -32.9
O=C(N/N=C/c1c[nH]c2ccccc12)c1ccccc1	none
Cc1cc(N2CCCC2)ccc1/C=C1\NC(=S)N(C)C1=O	TRHR ag 63.5, D1 ag 213.1
Cc1c(Cl)cccc1NC(=O)N1CCC(CN2CCOCC2)CC1	D1 antag -71.4
COc1ccc(N2CC(C(=O)OCC(=O)Nc3cccc(C)c3)CC2=O)cc1 (configuration not stated)	D1 antag -30.5
O=C(Nc1ccccc1C(F)(F)F)NC1CCCCCCC1	D1 antag -31
CCC(=O)N1CCc2cc(Br)cc(S(=O)(=O)NCCc3ccccc3)c21	none
Cc1cc(OCc2cc(C(=O)N(C)Cc3ccccn3)no2)cc(C)c1Cl	none
CC(NC(=O)CN1C(=O)COc2ccc(S(=O)(=O)N3CCCCCC3)cc21)c1ccccc1 (configuration not stated)	none
Cc1cc(C)nc(N2CCC(C(=O)NC3CC3)CC2)n1	none
CC(=O)Nc1ccc(S(=O)(=O)N(C)CC(=O)NC2=NCCS2)cc1	D1 antag -31.1
CCOc1ccc(NC(=O)CSc2nnnn2C2CCCC2)cc1	D1 ag 47.4 (no result: D1 PAM)
O=C(N/N=C/c1ccco1)C1CCCC1	none
CCOC(=O)Cn1c(=O)oc2cc(S(=O)(=O)N3CCN(c4ccccc4F)CC3)ccc21	none
CCCCOC(=O)c1ccc(NC(=O)Cn2nnc3sc4c(c3c2=O)CCCC4)cc1	none
Cc1nnc(SCCn2c(N3CCN(C)CC3)nc3c2c(=O)[nH]c(=O)n3C)s1	TRHR enhancer 41
Cc1ccc(NC(=O)Cn2nnc3ccccc3c2=O)cc1C	D1 antag -40
COc1ccc(C)cc1NC(=O)CCN1CC(C)OC(C)C1 (configuration not stated)	D1 antag -30
Cc1cccc(C)c1NC(=O)C(NS(=O)(=O)c1ccc2c(c1)CCC(=O)N2)c1ccccc1 (configuration not stated)	none
COc1cccc(NC(=O)CN(Cc2ccccc2)S(=O)(=O)c2ccc3nc(C)sc3c2)c1	D1 antag -45
CCCC1=Nc2cc(C(=O)NCCc3ccccc3)ccc2Sc2ccc(C)cc21	none
CCOc1cc(/C=N/Nc2nnc(C)n2N)ccc1OC(C)=O	D1 antag -32.7
Cc1c(C(=O)OCCOc2ccccc2)[nH]c2c1C(=O)CC(c1ccccc1Cl)C2 (configuration not stated)	none
COC(=O)c1ccccc1NC(=O)COC(=O)CO/N=C(\C)c1ccc2c(c1)OCO2	D1 antag -31
Cc1cccc(NC(=O)c2ccccc2SCc2ccc(F)cc2)n1	D1 antag -34
Cc1ccccc1C(=O)c1cccn1CC(=O)NCCCN1CCCCC1	none
Cc1cc(N/N=C/c2ccc(Cl)cc2Cl)nc(NCc2ccccc2)n1	D1 antag -48
C/C(=N/NC(=O)c1ccc2c(c1)OCO2)c1cccc([N+](=O)[O-])c1	none
COc1ccc(C2C=C(c3cccs3)Nc3nc(CCCO)nn32)cc1 (configuration not stated)	TRHR ag 99, D1 ag 64
NC(=Nc1ccc(Cl)cc1)c1ccccc1	D1 antag -53.2, TRHR ag 30.6, D1 ag 70.8
COc1ccc(CC(=O)N2CCc3c([nH]c4ccccc34)C2c2ccc(SC)cc2)cc1 (configuration not stated)	D1 antag -40
O=C(NNC(=S)NC(=O)c1cccc([N+](=O)[O-])c1)c1ccc(Br)cc1	D1 ag 32.3
O=C(NNC1=NS(=O)(=O)c2ccccc21)c1ccc([N+](=O)[O-])cc1	TRHR enhancer 30
Cc1ccc2nc(NC(=O)CSc3ncc(C(=O)Nc4ccc(F)cc4)c(=O)n3C)sc2c1	none (no result: D1 antag)
O=C(NC1CCCCC1)/C(=C/c1ccc(Cl)cc1)NC(=O)c1ccccc1	none
CC(C)CCN1CCC(n2nccc2NC(=O)C2CCOC2)CC1 (configuration not stated)	none
O=C(NCc1ccco1)c1ccc2c(c1)N(Cc1c(F)cccc1Cl)C(=O)c1ccccc1S2	none
